# According to the supplement of paper PMC8728848:
# This excerpt belongs to a sample that is enriched for the strongest signals.
# B1: LERP (Drosophila melanogaster), B7Z0Q8 (protein)
# chain: MRCSLQKDCAAPTQENFRQMRFPIVISLLLLLFCSGESVAADAANQLKFSTTECKLKEPIYGSTFDFSGLHSDLAHVVKSMNIGGDQFEFNICGNLSRTCNGESNVAACLKRQGKEYILGRQHELFYNNGNMFLKYKSGAKCDNGTADKPNYQLHVMFSCDYTLDAQPMHVTPYANEVCSFYISYRTPLACLSIPEGLQSNSCRVGDTKSNGTFDLMPLSDSNYHTSNRQGAFFVINVCKPVLYGENSMCPAGSSVCLFDSKATNPKERFINFGNVQTHPVVEKGQLLLRHESPTPCAKNSSANYTSVIYFSCDKFIRNAHPEFAGLGADSCTYQFNFATPLACNDLKPCTAFTSTNELLDLSSLSSKPARTLLKDGKNYTIAVCAHAGAPCQENGGACYEQNSTTISLGNSNSQLRFNQTGSLYLLYEDGAECSTATGMRRWSTKIEFVCANNATKDNGASTAGGSDSLKIIEDSNCQLLIQYQTPLACREPIRCKATTYVDHTNDGLGSSGDELIDLTPLISATDNYEARVELPASMEHLVPKTTKFFLNVCRPLVPKYQLGCAGGSAACMAKVTAAGAPEEERSMGFPLVSLTQRNRTFAELAYLKGDPCPTDNTSELSTHILFNCNMRAGRGQPVLRSVEDCAYRFEWETNVFCPPHECTFSADTCDLVHDELGRRFNFKSAPFTKDGKIEIDYNATKMSVNICGAHRKAMTDYSQALVNIFFTHESPNCGREGTMNVQIRLICSDQTESSSTISSDQQCNLLYVQRTPSICEFLSLGATQQNFESNGSTSSSTSSSSTSTTTSTTTQASPAGKPTKAATSTTTTTVGPDPAATPIGPTASVGTILGAILSVTFCVTCLGLLAFSPARRQRIRRLFRRSNSAVRYSRVQSNEEANLLLEPNGEFTESDDDMLL
# Experiments:
# Test in all cases: glycan array binding signal (z-score within array); higher = stronger binding
# Conditions in all cases: glycan notation: IUPAC condensed, linker removed
# Fuc(a1-2)Gal(b1-4)Glc = biological target: Fuc(a1-2)Gal(b1-4)Glc
# Summary of the method: (§1)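 From the Consortium for Functional Glycomics database, 3228 arrays were curated, keeping only those whose protein sequence was available. Binding is given as a within-array Z-score averaged across arrays sharing a protein sequence and across linkers. Negative Z-scores can be read as non-binding.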
# [1] = biological target: Fuc(a1-2)Gal(b1-4)GlcNAc(b1-3)Gal(b1-4)GlcNAc
# Summary of the method: as §1
# [2] = biological target: Fuc(a1-2)Gal6S(b1-4)GlcNAc
# Summary of the method: as §1
# [3] = biological target: Fuc(a1-2)[GalNAc(a1-3)]Gal(b1-4)GlcNAc
# Summary of the method: as §1
# [4] = biological target: Fuc(a1-2)[GalNAc(a1-3)]Gal(b1-4)[Fuc(a1-3)]GlcNAc
# Summary of the method: as §1
# Gal(a1-3)Gal(b1-3)GlcNAc = biological target: Gal(a1-3)Gal(b1-3)GlcNAc
# Summary of the method: as §1
# Gal(a1-3)GalNAc = biological target: Gal(a1-3)GalNAc
# Summary of the method: as §1
# [5] = biological target: Gal(a1-4)Gal(b1-4)GlcNAc(b1-3)Gal(b1-4)Glc
# Summary of the method: as §1
# Gal(a1-4)GlcNAc = biological target: Gal(a1-4)GlcNAc
# Summary of the method: as §1
# [6] = biological target: Gal(b1-3)[Fuc(a1-4)]GlcNAc(b1-2)Man(a1-3)[Gal(b1-3)[Fuc(a1-4)]GlcNAc(b1-2)Man(a1-6)]Man(b1-4)GlcNAc(b1-4)[Fuc(a1-6)]GlcNAc
# Summary of the method: as §1
# [7] = biological target: Gal(b1-3)[Neu5Ac(a2-6)]GalNAc
# Summary of the method: as §1
# Gal(b1-4)Glc6S = biological target: Gal(b1-4)Glc6S
# Summary of the method: as §1
# [8] = biological target: Gal(b1-4)GlcNAc(b1-3)GalNAc
# Summary of the method: as §1
# [9] = biological target: Gal(b1-4)GlcNAc(b1-3)[Gal(b1-4)GlcNAc(b1-6)]Gal(b1-4)GlcNAc
# Summary of the method: as §1
# Gal3S(b1-4)GlcNAc = biological target: Gal3S(b1-4)GlcNAc
# Summary of the method: as §1
# [10] = biological target: Gal3S(b1-4)[Fuc(a1-3)]Glc6S
# Summary of the method: as §1
# Gal4S6S(b1-4)GlcNAc = biological target: Gal4S6S(b1-4)GlcNAc
# Summary of the method: as §1
# GalNAc(a1-3)GalNAc = biological target: GalNAc(a1-3)GalNAc
# Summary of the method: as §1
# GlcA(b1-3)Gal = biological target: GlcA(b1-3)Gal
# Summary of the method: as §1
# [11] = biological target: GlcNAc(a1-4)Gal(b1-4)GlcNAc(b1-3)Gal(b1-4)[Fuc(a1-3)]GlcNAc(b1-3)Gal(b1-4)[Fuc(a1-3)]GlcNAc
# Summary of the method: as §1
# [12] = biological target: GlcNAc(b1-2)Man(a1-3)[GlcNAc(b1-2)Man(a1-6)]Man(b1-4)GlcNAc(b1-4)[Fuc(a1-6)]GlcNAc
# Summary of the method: as §1
# GlcNAc3Prop(b1-4)GlcNAc = biological target: GlcNAc3Prop(b1-4)GlcNAc
# Summary of the method: as §1
# Kdn(a2-3)Gal(b1-3)GlcNAc = biological target: Kdn(a2-3)Gal(b1-3)GlcNAc
# Summary of the method: as §1
# [13] = biological target: Man(a1-2)Man(a1-2)Man(a1-3)Man
# Summary of the method: as §1
# Man(a1-3)[Man(a1-6)]Man = biological target: Man(a1-3)[Man(a1-6)]Man
# Summary of the method: as §1
# [14] = biological target: Man(a1-3)[Man(a1-6)]Man(b1-4)GlcNAc(b1-4)GlcNAc
# Summary of the method: as §1
# Neu5Ac(a2-3)Gal = biological target: Neu5Ac(a2-3)Gal
# Summary of the method: as §1
# [15] = biological target: Neu5Ac(a2-3)Gal(b1-3)GalNAc
# Summary of the method: as §1
# [16] = biological target: Neu5Ac(a2-3)Gal(b1-3)[Neu5Ac(a2-3)Gal(b1-4)]GlcNAc
# Summary of the method: as §1
# [17] = biological target: Neu5Ac(a2-3)Gal(b1-4)GlcNAc(b1-3)GalNAc
# Summary of the method: as §1
# [18] = biological target: Neu5Ac(a2-3)Gal(b1-4)GlcNAc6S
# Summary of the method: as §1
# [19] = biological target: Neu5Ac(a2-3)Gal(b1-4)[Fuc(a1-3)]GlcNAc
# Summary of the method: as §1
# [20] = biological target: Neu5Ac(a2-3)Gal(b1-4)[Fuc(a1-3)]GlcNAc(b1-6)[Gal(b1-3)]GalNAc
# Summary of the method: as §1
# [21] = biological target: Neu5Ac(a2-6)Gal(b1-4)GlcNAc(b1-3)Gal(b1-4)[Fuc(a1-3)]GlcNAc(b1-3)Gal(b1-4)[Fuc(a1-3)]GlcNAc
# Summary of the method: as §1
binder,measurement,setting,value
B1,glycan array binding signal (z-score),Fuc(a1-2)Gal(b1-4)Glc,-1.18
same,glycan array binding signal (z-score),[1],0.534
same,glycan array binding signal (z-score),[2],-0.168
same,glycan array binding signal (z-score),[3],0.43
same,glycan array binding signal (z-score),[4],1.65
same,glycan array binding signal (z-score),Gal(a1-3)Gal(b1-3)GlcNAc,-0.704
same,glycan array binding signal (z-score),Gal(a1-3)GalNAc,-0.56
same,glycan array binding signal (z-score),[5],2.8
same,glycan array binding signal (z-score),Gal(a1-4)GlcNAc,-0.583
same,glycan array binding signal (z-score),[6],5.88
same,glycan array binding signal (z-score),[7],-0.837
same,glycan array binding signal (z-score),Gal(b1-4)Glc6S,-0.389
same,glycan array binding signal (z-score),[8],0.146
same,glycan array binding signal (z-score),[9],-0.458
same,glycan array binding signal (z-score),Gal3S(b1-4)GlcNAc,-0.01
same,glycan array binding signal (z-score),[10],1.16
same,glycan array binding signal (z-score),Gal4S6S(b1-4)GlcNAc,0.955
same,glycan array binding signal (z-score),GalNAc(a1-3)GalNAc,-0.435
same,glycan array binding signal (z-score),GlcA(b1-3)Gal,-0.753
same,glycan array binding signal (z-score),[11],3.64
same,glycan array binding signal (z-score),[12],6.93
same,glycan array binding signal (z-score),GlcNAc3Prop(b1-4)GlcNAc,-0.064
same,glycan array binding signal (z-score),Kdn(a2-3)Gal(b1-3)GlcNAc,-0.084
same,glycan array binding signal (z-score),[13],5.38
same,glycan array binding signal (z-score),Man(a1-3)[Man(a1-6)]Man,-0.079
same,glycan array binding signal (z-score),[14],2.66
same,glycan array binding signal (z-score),Neu5Ac(a2-3)Gal,-0.653
same,glycan array binding signal (z-score),[15],0.949
same,glycan array binding signal (z-score),[16],-0.204
same,glycan array binding signal (z-score),[17],0.38
same,glycan array binding signal (z-score),[18],0.734
same,glycan array binding signal (z-score),[19],-1.2
same,glycan array binding signal (z-score),[20],2.71
same,glycan array binding signal (z-score),[21],-0.095
